Assay results taken from PubChem BioAssay AID651679 (Broad Institute, 2012).
This is one part of the list. Values without a mark were called inactive. No rule for the calls is given here.

The compounds below were run against Adenosylmethionine-8-amino-7-oxononanoate aminotransferase (Mycobacterium tuberculosis (strain ATCC 25618 / H37Rv)) (UniProt P9WQ81) (assay: inhibition of M. tuberculosis BioA aminotransferase – biochemical, plate reader, cherry-pick samples, set 03, dose response (AID 651679;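 also: top concentration of the dilution series was 10 µM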)). Settings: purified BioA enzyme.
Adenosylmethionine-8-amino-7-oxononanoate aminotransferase (Mycobacterium tuberculosis (strain ATCC 25618 / H37Rv)), sequence (P9WQ81 whole entry, looked up): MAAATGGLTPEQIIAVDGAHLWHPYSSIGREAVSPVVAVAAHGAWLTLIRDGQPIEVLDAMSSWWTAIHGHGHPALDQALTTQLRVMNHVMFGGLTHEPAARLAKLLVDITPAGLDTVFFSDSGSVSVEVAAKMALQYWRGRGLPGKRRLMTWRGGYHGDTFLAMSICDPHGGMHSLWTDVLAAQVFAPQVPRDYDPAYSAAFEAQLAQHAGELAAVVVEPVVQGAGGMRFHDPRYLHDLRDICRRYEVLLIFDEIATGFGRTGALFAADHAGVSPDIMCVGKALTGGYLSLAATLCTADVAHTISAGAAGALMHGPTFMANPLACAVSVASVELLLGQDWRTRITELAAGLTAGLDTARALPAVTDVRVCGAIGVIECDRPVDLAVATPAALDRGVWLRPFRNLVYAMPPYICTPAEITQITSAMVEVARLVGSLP
Work on `Cc1c(OC(C)C(=O)NCC2CCC(C(=O)O)CC2)ccc2c1oc(=O)c1ccccc12` (stereo not given) yielded a max activity of -6.87% [at 0.3 µM].
`C=C(C)CSc1nc(N)c2c3c(sc2n1)CCC3` showed a max activity of -5.78%.
Work on `CC1(C)CC(=O)C=C(c2ccc3ncccc3c2)C1` yielded a max activity of -6.7%.
`CC(=O)c1ccc(N2CCN(C(=O)c3ccc4nc[nH]c4c3)CC2)cc1` was tested, and the max activity was 5.95% [at 10 µM].
Work on `COCCNC(=O)C[C@H]1CC[C@@H]2[C@H](COc3ccc(NC(=O)Nc4cccc(F)c4)cc3C(=O)N2C)O1` yielded a max activity of 9.1%.
Compound `C=CCn1c(SCc2c(C(=O)OC)sc(N)c2C(=O)OC)nnc1-c1ccc(Cl)cc1` has a max activity of -8.75%.
Compound `Cc1ccc(Cc2c(C)nc3nc(SCC(=O)NCCN4CCOCC4)nn3c2C)cc1` has a max activity of -9.07%.
`CC(=O)CSc1nnc(CSc2ncccn2)n1C1CCCCC1` gave a max activity of 4.14%.
Compound `CCCOc1ccc2c3c(c(=O)oc2c1OCCC)CCC3` has a max activity of 12.3% [at 1.2 µM].
`Cc1nc(=O)c(-c2ccccc2)c(C)n1-c1ccc(Br)cc1` was tested, and the max activity was -5.48% [at 0.08 µM].
`O=C(CSc1n[nH]c(-c2cccnc2)n1)Nc1ccnc2ccccc12` gave a max activity of -8.45%.
`O=C(c1ccncc1)N1CC[C@@H]2[C@H]1c1cc(Br)ccc1N[C@@H]2CO` showed a max activity of -4.43%.
`O=c1[nH]c(N2CCN(Cc3ccc4c(c3)OCO4)CC2)nc2c1CCCC2` was tested, and the max activity was -3.93% [at 5 µM].
`COc1cc(-c2n[nH]c(=S)n2Cc2ccccc2)cc(OC)c1OC` was tested, and the max activity was -6.94% [at 0.6 µM].
In the case of `Cn1c(=O)c2c(nc(OCc3cccnc3)n2Cc2ccccc2)n(C)c1=O`, the max activity is reported as -7.11% [at 0.3 µM].
`Cc1nc2nc(SCC(=O)NCc3ccco3)nn2c(C)c1Cc1ccccc1` gave a max activity of -11.9% [at 0.16 µM].
`CCC(CO)Oc1cc(NC(=O)c2cccc(F)c2)c2ncn(C(C)C)c2c1` (stereo not given) was tested, and the max activity was -8.92%.
In the case of `Cc1c2cnn(CC(=O)NCc3ccccn3)c(=O)c2c(C)n1Cc1ccc(Cl)cc1`, the max activity is reported as -3.46% [at 10 µM].
Work on `CS(=O)(=O)N1[C@H](C(=O)NCc2ccncc2)[C@@H](CO)[C@@H]2Cn3c(ccc(C4=CCCCC4)c3=O)[C@@H]21` yielded a max activity of 4.42%.
With `CC(=O)O[C@]1(C(C)=O)CC[C@H]2[C@@H]3C=C(C)C4=CC(=O)CC[C@]4(C)[C@H]3CC[C@@]21C` the max activity was -6.47% [at 0.6 µM].
